Test results: PubChem BioAssay
Activity calls are given as the source filed them.

Assay: changes in parasitized red cell lysis, either direction – P. falciparum Indochina, OD700, 3 h, PSAC antagonist project, primary screen (AID 1156)
Details: P. falciparum-infected erythrocytes, osmotic lysis, higher = more signal, called active from +8 up or from −8 down

z-score, inactive:
CC(=O)NCCCC[C@@H]1NC(=O)[C@@H]2C[C@H](C(=O)NCCCCCCNC(=O)CS)[C@H](c3cccc(OCCO)c3)N2C1=O 0.0299
COCCOC(=O)N1C(=O)[C@@]2(c3cc(C#CC4=CCCCC4)ccc31)[C@H](C(=O)N1CCc3cc(OC)c(OC)cc3C1)[C@H]1C(=O)O[C@H](c3ccccc3)[C@H](c3ccccc3)N1[C@@H]2c1ccc(OCCO)cc1 -0.129
COCCOC(=O)N1C(=O)[C@@]2(c3cc(C#CC4=CCCCC4)ccc31)[C@H](C(=O)Nc1nc3ccccc3s1)[C@H]1C(=O)O[C@H](c3ccccc3)[C@H](c3ccccc3)N1[C@@H]2c1ccccc1OCCO -0.0917
COc1ccc(C(O)C2C=CC3C(=O)N(c4ccccc4)C(=O)C3N2Nc2ccc(C(C)C)cc2)cc1OCc1ccccc1 (centres undefined) -0.167
